Experimental findings from PubChem BioAssay (Tox21) are described below.

Records with an inconclusive call do not appear. A number with no mark means an inactive call. Active and inactive are the calls of the source. Unless noted, calls follow the shape of the full dose curve.

Experiment [1] in a line: qHTS assay to identify small molecule agonists of the vitamin D receptor (VDR) signaling pathway - cell viability counter screen (AID 743224; active = well fitted curve in the direction sought with a large enough effect in the repeat runs; an effect the other way counts as inactive or inconclusive; also: nearly all actives have a fitted effect of over 50% in size; also: potency is read from the fitted curve at half-maximal effect). Put shortly:
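Counter screen run in the same wells as the VDR-bla reporter assay: CellTiter-Glo luminescence, 30 min at room temperature, after 16 h compound treatment at 37C of cells pre-plated for 4 h.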
In general terms: qHTS replaces the single test concentration by a dilution series.

A short description of experiment [2]: qHTS assay to identify small molecule antagonists of the vitamin D receptor (VDR) signaling pathway - cell viability counter screen (AID 743225; active = well fitted curve in the direction sought with a large enough effect in the repeat runs; an effect the other way counts as inactive or inconclusive; also: nearly all actives have a fitted effect of over 50% in size). Put shortly:
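Viability counter screen run in the same wells as the beta-lactamase reporter assay: HEK 293T VDR-UAS-bla cells, 16 h compound exposure at 37C with 3 nM (final) 1-alpha,25-dihydroxyvitamin D3. CellTiter-Glo luminescence, 30 min, room temperature.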

Experiment [3] is described as follows: qHTS assay to identify small molecule agonists of the NFkB signaling pathway - cell viability counter screen (AID 1159515). Also: nearly all actives have a fitted effect of over 55% in size. Also: potency is read from the fitted curve at half-maximal effect. Put shortly: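 Read by CellTiter-Glo luminescence (30 min, room temperature) in the wells also used for the beta-lactamase FRET read. ME-180 NFkB-bla cells at 2,000 per well were plated overnight, then exposed to compound for 5 hr at 37 C.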

Experiment [4] can be described thus: qHTS assay to identify small molecule agonists of the endoplasmic reticulum stress response signaling pathway (AID 1159516; active = well fitted activation curve with a large enough effect in the signal ratio in the repeat runs, not every such curve was filed as active; the % refers to the signal ratio). Put shortly: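 Ratiometric FRET readout (405 nm excitation; 460 and 530 nm emission) of a beta-lactamase gene driven by the ER stress response element, after 2 hr substrate loading. HeLa ESRE-bla cells were seeded overnight and treated with compounds for only 5 hr at 37 C.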

A short description of experiment [5]: qHTS assay to identify small molecule agonists of the endoplasmic reticulum stress response signaling pathway - cell viability counter screen (AID 1159517). Also: series mostly up to about 61 µM; nearly all actives have a fitted effect of over 50% in size. In short, it runs like this: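 After overnight attachment, ESRE-bla HeLa cells were treated with Tox21 library compounds for 5 hr. CellTiter-Glo luminescence, read 30 min post-addition at room temperature, reported viability.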

Experiment [6] is described as follows: qHTS assay to identify small molecule antagonists of the retinoid-related orphan receptor gamma (ROR-gamma) signaling pathway - cell viability counter screen (AID 1159520; active = well fitted curve in the direction sought with a large enough effect in the repeat runs; an effect the other way counts as inactive or inconclusive; also: nearly all actives have a fitted effect of over 50% in size; also: potency is read from the fitted curve at half-maximal effect). Put shortly:
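Cytotoxicity was read from cellular ATP (CellTiter-Glo luminescence) after 16 hr at 37 C with 1 uM doxycycline induction. The inducer was added 2 hr after compound transfer to Tet-on ROR gamma CHO cells.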

Experiment [7] can be described thus: qHTS assay to identify small molecule agonists of the AP-1 signaling pathway - cell viability counter screen (AID 1159525). Also: nearly all actives have a fitted effect of over 55% in size. Also: potency is read from the fitted curve at half-maximal effect. Put shortly: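 Intracellular ATP by Cell Titer Glo luminescence (30 min, RT) in the same ME-180 AP-1-bla wells after the 5 h compound exposure at 37 °C. Normalised to tetra n-octyl ammonium bromide and DMSO controls.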
The nature of experiment [8]: qHTS assay to identify small molecule agonists of the AP-1 signaling pathway (AID 1159526).
Experiment [9] has as its target Retinoic acid receptor RXR-alpha (Homo sapiens) (UniProt P19793). The experiment can be described thus: qHTS assay to identify small molecule agonists of the RXR signaling pathway (AID 1159527). Also: nearly all actives have a fitted effect of over 35% in size. In short, it runs like this: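 Agonist mode; 9-cis retinoic acid positive control. HEK 293T UAS-bla reporter cells, 2% charcoal-stripped FBS, 16 hr compound exposure at 37 C/5% CO2. LiveBLAzer B/G FRET substrate 2 hr RT; ex 405, em 460/530 nm.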

Experiment [10] deals with Nuclear receptor ROR-gamma (Homo sapiens) (UniProt P51449). The experiment can be described thus: qHTS assay to identify small molecule antagonists of the retinoid-related orphan receptor gamma (ROR-gamma) signaling pathway (AID 1159521; active = well fitted curve in the direction sought with a large enough effect in the repeat runs; an effect the other way counts as inactive or inconclusive; also: nearly all actives have a fitted effect of over 50% in size; also: potency is read from the fitted curve at half-maximal effect). In short, it runs like this:
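Luminescence readout (ONE-Glo, 30 min RT) after 16 h doxycycline induction; loss of signal scored as antagonism. CHO cells with TET-inducible RORγ and RORE-LUC reporter; compounds added 2 h before 1 uM final doxycycline.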

Sequence of Retinoic acid receptor RXR-alpha (Homo sapiens) (P19793 whole entry, looked up): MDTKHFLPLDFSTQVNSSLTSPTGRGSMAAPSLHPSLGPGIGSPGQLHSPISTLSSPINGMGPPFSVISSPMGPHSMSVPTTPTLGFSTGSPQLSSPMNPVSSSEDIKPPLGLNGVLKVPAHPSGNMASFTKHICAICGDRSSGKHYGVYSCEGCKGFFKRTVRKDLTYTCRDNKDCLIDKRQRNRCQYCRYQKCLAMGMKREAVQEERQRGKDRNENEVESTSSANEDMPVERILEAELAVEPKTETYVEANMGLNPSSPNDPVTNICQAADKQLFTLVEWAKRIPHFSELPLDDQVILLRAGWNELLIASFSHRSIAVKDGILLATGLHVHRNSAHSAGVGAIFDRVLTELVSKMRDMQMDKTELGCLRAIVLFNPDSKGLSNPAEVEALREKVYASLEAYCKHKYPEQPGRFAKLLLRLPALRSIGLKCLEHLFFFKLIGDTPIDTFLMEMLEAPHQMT

Regarding `Cc1c(N)cccc1[N+](=O)[O-]`, the Potency entry in experiment [1], in experiment [2], in experiment [3], in experiment [4], in [5] and in [6] was “inactive” throughout. Moreover, the Potency entry in [7] and in [8] was “inactive” each time.
As for `CO[C@@H]1[C@H](OC(=O)/C=C/C=C/C=C/C=C/C(=O)O)CC[C@]2(CO2)[C@H]1[C@@]1(C)O[C@@H]1CC=C(C)C`, the Potency entry in experiment [2], in experiment [3], in experiment [4], in experiment [5], in experiment [6] and in experiment [7] was “inactive” each time. The Potency entry in [8] is “inactive”.
As for `CCCCc1nc2cccnc2n1Cc1ccc(-c2ccccc2-c2nnn[nH]2)cc1`, the Potency result in [1], in experiment [2], in experiment [3], in experiment [4], in experiment [5] and in experiment [6] was “inactive” throughout. In addition, the Potency result in experiment [7] and in [8] was “inactive” in each case.
Take `CCO[C@H](Cc1ccc(OCCc2ccc(OS(C)(=O)=O)cc2)cc1)C(=O)O`: the Potency entry in experiment [1], in experiment [2], in experiment [3], in experiment [4], in [5] and in experiment [6] was “inactive” in each case. For the same compound, the Potency result in experiment [7] and in experiment [8] was “inactive” in each case.
As to `NCc1ccccc1Sc1ccccc1CO`, the Potency result in [2], in experiment [3], in experiment [4], in experiment [5], in [6] and in experiment [7] was “inactive” in each case. Also, the Potency entry in experiment [8] and in [9] was “inactive” throughout.
In the case of `C[C@@H]1C[C@H]2O[C@@]3(O[C@@H]2C(C)(C)O)[C@H](O)[C@@]2(C)[C@@H]4CC[C@H]5C(C)(C)[C@@H](O[C@@H]6OC[C@@H](O)[C@H](O)[C@H]6O)CC[C@@]56C[C@@]46CC[C@]2(C)[C@@H]13`, the Potency entry in [1], in [2], in experiment [3], in experiment [4], in experiment [6] and in [10] was “inactive” each time. Further, the Potency result in experiment [7] is “inactive”.
For `O=S(c1cc(Cl)cc(Cl)c1O)c1cc(Cl)cc(Cl)c1O`, the Potency result in [2], in [3], in experiment [4], in experiment [5], in experiment [6] and in [7] was “inactive” in each case.
With `CCCCc1ncc(/C=C(\Cc2cccs2)C(=O)O)n1Cc1ccc(C(=O)O)cc1`, the Potency entry in [1], in experiment [2], in [3], in [4], in [5] and in experiment [6] was “inactive” each time. The Potency result in experiment [7] and in [9] was “inactive” in each case.
As for `O=C(c1ccc(F)cc1)C1CCN(CCn2c(=S)[nH]c3ccccc3c2=O)CC1`, the Potency result in experiment [2], in experiment [3], in experiment [4], in [5], in [6] and in [7] was “inactive” each time.
As for `O=C(O)C1(C(=O)Nc2ccc(Cl)cc2Cl)CC1`, the Potency entry in experiment [1], in experiment [3], in [4], in [5], in experiment [6] and in experiment [7] was “inactive” in each case.
`CN(C)c1ccc(CCO)cc1`: the Potency result in [1], in [2], in experiment [3], in experiment [4], in experiment [5] and in experiment [6] was “inactive” each time. In experiment [7], the Potency result is “inactive”.
As for `CCc1c(C(=O)NN2CCCCC2)nn(-c2ccc(Cl)cc2Cl)c1-c1ccc(Br)cc1`, the Potency in [1] was 19.5 µM (active); in experiment [10] it was 54.5 µM (active). Besides, the Potency result in [2], in experiment [3], in experiment [4], in experiment [5], in [7] and in experiment [8] was “inactive” in each case.
Turning to `OCCNCc1ccccc1`, the Potency result in experiment [2], in experiment [3], in experiment [4], in experiment [5], in [10] and in experiment [7] was “inactive” in each case. Besides, the Potency entry in experiment [8] and in experiment [9] was “inactive” in each case.
For the compound `c1ccc(C(O[C@H]2CCCN(CCc3ccc4c(c3)OCO4)C2)c2ccccc2)cc1`, the Potency entry in [1], in experiment [2], in experiment [3], in experiment [4], in experiment [5] and in [6] was “inactive” throughout. In addition, the Potency result in experiment [7] was “inactive”.
Take `CCN(CC)c1ccc(C(=C2C=CC(=[N+](CC)CC)C=C2)c2cc(S(=O)(=O)O)ccc2S(=O)(=O)[O-])cc1`: the Potency result in experiment [1], in experiment [2], in [3], in experiment [4], in experiment [5] and in experiment [8] was “inactive” throughout. Also, in experiment [9], the Potency entry was “inactive”. Besides, the Potency in experiment [6] is 13.3 µM (active).
Consider `CCCCCCCCCCCCCCOS(=O)(=O)O`, for which the results for the Potency in [1] and in [7] were 43.6 µM (active) and 54.9 µM (active), respectively. Also, the Potency entry in [3], in experiment [4], in [5] and in experiment [6] was “inactive” each time.
Regarding `CC(=O)OC[C@H]1O[C@@H](n2ncc(=O)[nH]c2=O)[C@H](OC(C)=O)[C@@H]1OC(C)=O`, the Potency entry in [1], in [2], in experiment [3], in experiment [4], in [5] and in [7] was “inactive” throughout. The Potency entry in experiment [8] is “inactive”. In addition, the Potency in experiment [10] is 1.5 µM (active).
In the case of `Cc1ccc(N=Nc2c(O)c(C(=O)O)cc3ccccc23)c(S(=O)(=O)O)c1`, the Potency entry in experiment [1], in experiment [3], in [4], in experiment [5], in experiment [6] and in experiment [7] was “inactive” throughout. In addition, in experiment [9], the Potency entry is “inactive”.
Consider `CCCCCCCCCCCCCCCCCCOS(=O)(=O)O`, for which the results for the Potency in experiment [1], in experiment [3] and in [7] were 54.9 µM (active), 43.6 µM (active) and 38.9 µM (active), respectively. The Potency result in experiment [4], in experiment [5] and in experiment [6] was “inactive” each time.
Consider `c1ccc(-c2ccccn2)nc1`, for which the Potency entry in experiment [1], in [2], in experiment [3], in experiment [4], in experiment [5] and in experiment [6] was “inactive” throughout. For the same compound, the Potency result in experiment [7] and in [9] was “inactive” in each case.
